Rows were chosen to be rich in hits. Some 12% of all compounds tested hit in one or more screens of this group.
Shiga inhibitor: blocks Shiga toxin action in Vero cells. inhibition, % at 38.7 µM. 290,000 compounds, 9.2% hits. Vero cells, Shiga toxin protein synthesis inhibition reporter; in the data active means inhibition mostly above about 28%, no sharp cut-off; inactive means mostly below about 43%; further: 0% is about no effect
FMDV antiviral: blocks foot and mouth disease virus; FMDV antiviral cell-based qHTS; Potency, µM (series often up to 57.9 µM), for inactives: at the highest dose activity change, negative = inhibition, usual class: inhibitors; 410,000 compounds, 1.2% hits; AID 1159524; calls by dose curve; tested in HEK293T cells; further: read-out not given here; potency means the concentration at half of the fitted maximal effect; on the % scale 0 is the no-effect control and ±100 the full control effect; nearly all actives have a fitted effect of over 45% in size
Cycloheximide cs: counter-screen for Shiga toxin inhibitors: cycloheximide protein synthesis inhibition | 300,000 compounds, 12% hits | max response, % | cell reporter, cycloheximide protein synthesis inhibition counterscreen; in the data active means max response mostly above about 13%, no sharp cut-off; inactive means mostly below about 14%; further: read at 38.3 µM for the half of the compounds with a filed dose; 0% is about no effect
Sm TGR inh: S. mansoni TGR enzyme inhibition | Q962Y6 | purified TGR, DTNB reduction, TNB absorbance 405 nm | Potency, µM (titrated, usually from 114 µM), inactives show top-dose activity change, negative = inhibition, usual class: inhibitors | 360,000 compounds, 3% hits | AID 485364; active means well fitted inhibition curve with a large enough effect; inconclusive means small, poorly fitted or top-dose-only effect; inactive means no such curve, though single readings can be large or run the other way; further: potency means the concentration at half of the fitted maximal effect; on the % scale 0 is the no-effect control and ±100 the full control effect; nearly all actives have a fitted effect of over 60% in size
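TGR 20 nM + NADPH 100 uM (dispensed conc.), cpd preinc 15 min RT; start with NADPH (500 uM addition) then DTNB (15 mM addition). Kinetic TNB absorbance, 405 nm filter. Four-parameter Hill fit across titration.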
Active calls of the source: *; ? = inconclusive; . = no result given.

SMILES	Shiga inhibitor	FMDV antiviral	Cycloheximide cs	Sm TGR inh
COc1ccc(C)cc1-n1c(SCC(=O)NCc2ccco2)nc2c([nH]c3ccccc32)c1=O	.	-21%	.	-6%
CC(=O)Nc1cccc(-n2nnc(SCC(N)=O)n2)c1	-3	-4%	-1	0%
CN(CC(=O)NCC1CCCCC1)S(=O)(=O)c1ccc(F)cc1	0	-4%	-1	-14%
COC(=O)Cc1c(C)c2ccc3c(c2oc1=O)CN(Cc1ccccc1OC)CO3	.	-22%	.	-5%
COCCNC(=O)/C(C#N)=C/c1ccc2c(c1)OCO2	41*	31%	19*	-9%
CCn1cc(Br)c(C(=O)Nc2ccc(OC)cc2)n1	30	.	21*	0%
Cc1ccc(NC(=O)C(Cc2ccccc2)NS(=O)(=O)c2ccc3c(c2)CCC(=O)N3)cc1 (stereo not given)	.	-2%	.	-9%
C/C(=N\NC(=O)c1ccn(C)n1)c1cccc(NC(=O)c2ccncc2)c1	45*	-9%	30*	-5%
COc1ccc(C(C)=O)cc1COC(=O)c1ccc(C)c(S(=O)(=O)N2CCOCC2)c1	.	-17%	.	3.5µM*
CCOc1ccc(NC(=O)c2cnn3c2NC(c2cccc(OC)c2)=CC3c2ccccc2)cc1 (stereo not given)	.	-22%	.	4%
COC(=O)c1ccc(NC(=O)Cc2ccc(C)cc2)cc1	26	13%	9	-10%
Cc1ccc(CNC(=O)CCc2c(C)nc3nc(C)nn3c2C)cc1	.	17%	.	-8%
O=c1c2ccccc2cnn1CCOc1cccc(Br)c1	120*	48%	51*	-12%
O=C(COc1ccccc1)N(Cc1cccnc1)c1nc2c(F)cccc2s1	.	13%	.	0%
COc1ccc(NC(=O)/C(C#N)=C/c2ccc(C)o2)cc1	.	1%	.	1%
COc1cccc(-c2nnc(SCC(=O)NC3CCCCC3)o2)c1	.	21%	.	10%
CCc1cccc(NS(=O)(=O)c2ccc3c(c2)N(CC(=O)OC)C(=O)CS3)c1	.	7%	.	8%
CCC(C(=O)Nc1nnc2n1CCS2)c1ccccc1 (stereo not given)	.	0%	.	11%
Cc1ccc2oc(C(=O)NCC(c3ccc(Cl)cc3)N3CCOCC3)c(C)c2c1 (stereo not given)	.	?	.	6%
Nc1nc(-c2ccccc2)cn1N	28	23%	23	-1%
COCCn1c(-c2ccc(-c3ccc([N+](=O)[O-])cc3Br)o2)nc2c1c(=O)[nH]c(=O)n2CC(C)C	17	?	-2	45µM*
O=c1cc(-c2ccc(F)cc2)nc(SCc2nc(-c3cccc(C(F)(F)F)c3)no2)[nH]1	.	-8%	.	1%
Cc1ccc(NC(=O)c2cc(-c3ccco3)on2)cc1	133*	48%	41*	1%
O=C(O)c1cc(NC(=O)c2cccc(F)c2)cc(NC(=O)c2cccc(F)c2)c1	-11	-3%	0	15%
CSc1nc(-c2ccc(Cl)cc2)nn1C(=O)c1ccco1	65*	36%	62*	-25%
SMILES	Shiga inhibitor	FMDV antiviral	Cycloheximide cs	Sm TGR inh
CC1=C(C(=O)Nc2ccccc2C)C(c2cccs2)n2nc(SCc3ccccc3)nc2N1 (stereo not given)	.	-25%	.	-1%
N#CC1=C(N)OC2=C(CC/C2=C\c2ccccc2Cl)C1c1ccccc1Cl (stereo not given)	-2	-28%	13	-31%
N#Cc1c(N2CCCC2)nc(N)c2c(N)nc(N3CCCC3)cc12	47*	12%	31*	10%
COc1ccccc1N=Nc1c(O)[nH]c2ccc(Br)cc12	29	-1%	2	6%
Cc1nn(-c2ccccc2)c(Cl)c1/C=N/Nc1ccc(Cl)c(C(=O)O)c1	98*	10µM*	87*	-18%
Cc1nn(-c2ccccc2)nc1C(=O)Nc1cccc(C(=O)NC2CC2)c1	.	32µM*	.	.
O=C(OCc1nnc(-c2ccc(Br)cc2)o1)c1ccco1	40	12%	28*	-5%
C/C(CC(=O)Nc1cc(C)ccn1)=N\NC(=O)c1ccncc1	20	0%	8.6*	8%
Fc1ccc(-c2nn(-c3ccc(Cl)cc3)c3c2cnc2ccc(F)cc23)cc1	.	-11%	.	-2%
COc1cc(NCc2ccc3nc(N)nc(N)c3c2C)cc(OC)c1OC	-2	?	0	.
Cc1ccc(-c2noc(C3CCCN(C(=O)c4cccc([N+](=O)[O-])c4)C3)n2)o1 (stereo not given)	85*	23%	39*	-22%
CCC(=O)N1CCCc2cc(S(=O)(=O)Nc3ccc(C)c(C)c3)ccc21	.	0%	.	3%
CCOC(=O)C1CCN(C(=O)c2ccc3c(c2)sc2nc(-c4ccc(OC)cc4)cn23)CC1	.	-29%	.	-10%
O=C(C1CCN(c2nc3ccccc3[nH]2)CC1)N1CCN(c2ccccc2)CC1	.	-26%	.	-5%
COC(=O)c1ccc(NC(=O)Cc2ccccc2)cc1	100*	57%	50*	-1%
C(=N\Nc1nncc2ccccc12)/c1ccccn1	57*	?	33*	-6%
O=C(c1cc(-c2cccc(O)c2)on1)N1CCCCCC1	112*	22%	37*	2%
O=C1CCC(C(=O)Nc2cccc(S(=O)(=O)Nc3ccccc3F)c2)=NN1	.	3%	.	.
Cc1nnc(SCc2nc(N)nc(Nc3ccccc3)n2)s1	69*	0%	38*	14%
CC1CCC(NC(=O)CC(C)(C)Cc2nc3ccccc3c(=O)[nH]2)CC1 (stereo not given)	51	.	16*	-18%
c1cncc(OC2CCN(Cc3ccc4c(c3)CN(Cc3nc5ccccc5s3)CCO4)CC2)c1	.	14%	.	.
O=C(NCc1ccccc1)c1cccc(S(=O)(=O)N2CCCCC2)c1	-5	21%	-2	6%
O=C(CSc1nc(-c2ccncc2)nn1CC(=O)N1CCCCC1)NC1CCCC1	-3	-25%	-1	40µM*
NC(=O)c1ccsc1NC(=O)COC(=O)Cc1cccc2ccccc12	-4	32µM*	-2	7%
COc1ccc(-c2nc3c4ccccc4n(CC(=O)N4CCN(c5ccccc5OC)CC4)c(=O)n3n2)cc1	.	15%	.	7%
SMILES	Shiga inhibitor	FMDV antiviral	Cycloheximide cs	Sm TGR inh
COc1cc(Nc2nc(SCc3cccc(Cl)c3)nc3ccccc23)cc(OC)c1	.	-25%	.	9%
O=C(Nc1ccc(Oc2cccnc2)cc1)C1CCN(Cc2ccc(F)cc2)CC1	0	0%	11	-9%
COc1ccccc1CNc1ccnc(-c2ccccc2OC)n1	.	-23%	.	.
O=c1oc2cc(O)ccc2cc1-c1nc(-c2ccc(Cl)c(Cl)c2)cs1	.	-8%	.	-2%
COc1cc(OC)cc(C(=O)NC(=S)Nc2ccc(N3CCCC3)cc2)c1	-9	-7%	2	89µM*
O=C(COc1ccccc1F)Nc1ccc2nc(SCC(=O)N3CCCC3)sc2c1	.	?	.	5%
CCCCc1nc2cc(C(=O)N(C)C(C)c3ccccn3)ccc2o1 (stereo not given)	30*	70%	23*	1%
Cc1ccccc1CNC(=O)c1ccc(NC(=O)c2nsc3ccccc23)cc1	.	-7%	.	25µM*
Cc1cccc(CN2CCN(CC(=O)NCCc3ccc(Cl)cc3)C2=O)c1	.	9%	.	-9%

Assay outcomes: PubChem BioAssay, National Center for Advancing Translational Sciences (NCATS)
